# Most compounds without a hit are left out; they make up all but 3.6% or so of the library.
# AmpC inh no detg: inhibitors of E. coli AmpC beta-lactamase without detergent. AmpC nitrocefin hydrolysis, absorbance 480 nm, 0.0001% Triton. Potency, µM (titrated, usually from 57.1 µM), without a hit: top-dose activity change, negative = inhibition, hits mostly inhibitors. actives 0.52% (n = 330,000);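 also: plate controls were no compound for no effect and no enzyme for full effect; nearly all actives have a fitted effect of over 20% in size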
# Target sequence (P00811 whole entry, looked up): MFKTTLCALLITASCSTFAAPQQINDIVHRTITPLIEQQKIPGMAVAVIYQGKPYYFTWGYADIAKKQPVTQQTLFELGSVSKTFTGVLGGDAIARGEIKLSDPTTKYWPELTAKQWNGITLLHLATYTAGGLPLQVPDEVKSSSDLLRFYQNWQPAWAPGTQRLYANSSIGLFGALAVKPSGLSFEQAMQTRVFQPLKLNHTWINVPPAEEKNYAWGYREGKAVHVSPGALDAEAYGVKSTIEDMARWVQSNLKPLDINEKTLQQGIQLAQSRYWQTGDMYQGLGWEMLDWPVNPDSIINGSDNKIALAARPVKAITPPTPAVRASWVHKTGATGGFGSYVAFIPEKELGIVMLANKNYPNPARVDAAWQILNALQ
#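 AmpC (5.3 nM in the dispensed reagent) in 20 mM phosphate pH 7.0 with 0.01% (detergent screen) or 0.0001% Triton X-100 was preincubated with compounds for 15 min at room temperature. Nitrocefin was then added from an 800 uM solution, and hydrolysis was followed at 480 nm.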
# Sm TGR inh: S. mansoni TGR enzyme inhibition; Q962Y6; purified TGR, DTNB reduction, TNB absorbance 405 nm; Potency, µM (series often up to 114 µM), for inactives: at the top dose activity change, negative = inhibition, hits mostly inhibitors; actives 3% (n = 360,000); also: nearly all actives have a fitted effect of over 60% in size
#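 First, TGR (20 nM dispensed) and NADPH were mixed with compound. Second, a 15 min room-temperature incubation followed. Third, further NADPH and then DTNB were added to start the reaction. Finally, TNB absorbance was monitored kinetically.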
# AmpC inh detg: AmpC beta-lactamase inhibition with detergent present. actives 0.041% (n = 370,000). Potency, µM (doses to about 114 µM), for inactives: top-dose activity change, negative = inhibition, usual class: inhibitors. P00811. AID 485294. AmpC hydrolysis of nitrocefin, absorbance 480 nm, 0.01% Triton;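 also: 0% = no-compound wells and -100% = no-enzyme wells; nearly all actives have a fitted effect of over 25% in size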
#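 AmpC (5.3 nM in the dispensed reagent) in 20 mM phosphate pH 7.0 with 0.01% (detergent screen) or 0.0001% Triton X-100 was preincubated with compounds for 15 min at room temperature. Nitrocefin was then added from an 800 uM solution, and hydrolysis was followed at 480 nm.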
# Giardia FBPA inh: Giardia lamblia aldolase inhibition; A8B2U2; Potency, µM (top dose mostly 59.6 µM), inactives show at the top dose activity, negative = inhibition, usual class: inhibitors; actives 0.71% (n = 290,000); AID 2451; purified Giardia FBPA; also: nearly all actives have a fitted effect of over 55% in size
#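 Giardia FBPA (40 nM reagent) was preincubated 10 min at RT with compound (up to 57.5 uM final), then substrate plus GAPDH/TPI/NAD/arsenate coupling system with diaphorase/resazurin was added; resorufin fluorescence (525/598 nm) was read after 20 min.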
# The depositor's hits bear a star; ? = inconclusive; / = no result shown; [ ] = remark or other dose. Calls follow the shape of the dose curve; as a rule, active = well fitted curve in the direction sought with a large enough effect; inconclusive = small, poorly fitted or top-dose-only effect, or another doubt; inactive = no such curve, though single readings can be large; an effect the other way counts as inactive or inconclusive. Unless noted, % is scaled to controls: 0 for no effect and ±100 for the full control effect; potency is read from the fitted curve at half-maximal effect.
SMILES,AmpC inh no detg,Sm TGR inh,AmpC inh detg,Giardia FBPA inh
CCc1nnc(NC(=O)CCC(=O)NC2CCCCCC2)s1,-20%,0%,1%,10%
COc1ccc(CCN2C(=O)CN(C3CCC(C)CC3)C(=O)C2c2ccc(OC(C)C)c(OC)c2)cc1OC (configuration not stated),/,11%,8%,/
Cc1ccc(C)c(NC(=O)CSc2nc(N)c(NC(=O)c3cccs3)c(=O)[nH]2)c1,14µM*,-14%,-17%,1%
CC1=CC2/C=C(\C)CCC(O)C(O)/C=C/C(=O)C23C(=O)NC(CC(C)C)C3C1C (configuration not stated),126%,4µM*,6%,1%
O=C(N/N=C/c1ccccc1C(=O)O)c1cccc(S(=O)(=O)Nc2cc(Cl)ccc2Cl)c1,13µM*,-5%,-7%,30%
O=C(CSc1ccc(-c2ccco2)nn1)Nc1ccccc1F,-31%,14µM*,-2%,/
O=C(CN1C(=O)C(=O)N(C2CCCC2)C1=O)Nc1ccc(F)cc1F,97%,-15%,?,/
Cc1nc(N2CCN(C(=O)c3ccco3)CC2)c(C#N)c2c1CCCC2,12%,-12%,-5%,0%
CN(Cc1ccccc1)C(=O)c1[nH]cnc1C(=O)NCC(=O)OCc1ccccc1,-5%,-19%,-15%,-30%
COc1ccc(N2C(=O)CC(Sc3n[nH]c(-c4cccc(C)c4)n3)C2=O)cc1 (configuration not stated),-27%,0.32µM*,-1%,-22%
CCOC(=O)C1=C(O)/C(=C\c2cc(C)n(-c3ccccc3F)c2C)N=C1C,-22%,25µM*,?,?
CCN(CC)CCn1c2ccccc2c2nc3ccccc3nc21,-15%,50µM*,-12%,-8%
COC(=O)C1=C(C)NC(=S)NC1c1ccc(-c2cccc(Cl)c2)o1 (configuration not stated),?,8.9µM*,0%,-24%
Cc1ccccc1-c1nc(CN2CCC(C(=O)N3CCN(c4ccccn4)CC3)CC2)c(C)o1,124%,-1%,-18%,3%
C=C1CCN([C@H](C(=O)OCc2cccc(C)c2)C(C)C)S(=O)(=O)c2ccccc21,-30%,14%,0%,-14%
O=C(NCc1cccs1)C(Cc1ccccc1)n1cccc1 (configuration not stated),-25%,40µM*,-10%,4%
CC1(C)CC2CC(C)(CN2/C=C2/CCCCC2=O)C1 (configuration not stated),11%,35µM*,-1%,-6%
O=C(N/N=C/c1c(O)n(Cc2ccccc2)c(=O)[nH]c1=O)c1ccccc1O,-37%,25µM*,-12%,?
CCn1c(SCc2cccc(C(F)(F)F)c2)nnc1-c1ccco1,5%,28µM*,-1%,6%
O=C(c1cc2cc([N+](=O)[O-])ccc2oc1=O)N1CCN(C2CCCCC2)CC1,-14%,-10%,-2%,1%
COc1ccc(CNS(=O)(=O)c2c(C)[nH]c(C)c2C(=O)N2CCCCC2)cc1,-7%,-19%,-10%,1%
O=C1CN(S(=O)(=O)c2ccc(F)cc2)c2ccccc2N1,-22%,0%,?,5%
Nc1cc(Cl)c2nonc2c1[N+](=O)[O-],-15%,1.4µM*,-10%,?
O=C(/C=C/NNC(=O)c1ccccc1)c1ccccc1,-37%,0%,-13%,?
COCCCNC(=O)c1[nH]c2cc(OC)ccc2c1Sc1ccc(C)cc1,/,4%,15%,/
SMILES,AmpC inh no detg,Sm TGR inh,AmpC inh detg,Giardia FBPA inh
NS(=O)(=O)c1ccc(NC2=CC(=O)C(=O)c3ccccc32)cc1,-40%,-22%,?,2.5µM*
CC(=O)SC(C[N+](=O)[O-])c1cn(C(C)=O)c2ccccc12 (configuration not stated),-19%,4.5µM*,3%,?
CC1(C)Cc2c(c(-c3ccco3)nc3sc4c(NCC5CCCO5)ncnc4c23)CO1 (configuration not stated),1%,79µM*,0%,-5%
C=CCN1c2ccccc2[C@]23C[C@@H](C(=O)OC)N(S(=O)(=O)c4ccc(Br)cc4)C2=NC(C(=O)OC)=C(C(=O)OC)[C@H]13,/,/,/,6%[12.9 µM]
CN(C)CCNc1ncnc2c1sc1nc(N3CCCC3)c3c(c12)CC(C)(C)OC3,154%,9%,4%,-12%
O=c1cc(CO)oc(C(Nc2ccccn2)c2ccc(C(F)(F)F)cc2)c1O (configuration not stated),-7%,40µM*,-6%,-9%
O=C(CCSc1ccc(Br)cc1)c1ccc(O)cc1,-48%,2.5µM*,-9%,0%
CCN(CC(=O)Nc1c(C(=O)OC)[nH]c2ccc(C)cc12)c1ccc2c(c1)OCO2,9%,50µM*,-13%,?
Cc1sc(NC(=O)CCl)c(C(=O)c2ccccc2)c1C,-1%,7.9µM*,3%,9%
CCOc1ccc2nc(N3CCCC(C(=O)NCCCN4CCOCC4)C3)sc2c1 (configuration not stated),3.2µM*,5%,?,-3%
C=CCSc1nnc2c(n1)OC=Nc1ccc(Br)cc1-2,-19%,7.9µM*,2%,10%
COCCCNC(=O)c1cccc(S(=O)(=O)N2CC3(C)CC2CC(C)(C)C3)c1 (configuration not stated),95%,-2%,?,/
CCN1CCN(C(c2cc3cc4c(cc3[nH]c2=O)OCO4)c2nnnn2C(C)(C)CC)CC1 (configuration not stated),-11%,-1%,-1%,-9%
O=C1CSC(c2ccncc2)N1Cc1ccco1 (configuration not stated),-19%,22µM*,-14%,-2%
CCOC(=O)c1c(-c2ccc(C)cc2)csc1NC(=O)c1cc(=O)c2cc(C)cc(C)c2o1,/,2%,6%,/
COc1ccc(/C=C2\CCCC(C(=O)C(F)(F)F)=C2O)cc1OC,1%,32µM*,1%,?
COc1ccc(C(=O)COC(=O)[C@@H](NS(=O)(=O)c2ccccc2)C(C)C)cc1,-21%,/,/,/
CCOC(=O)c1c(C)[nH]c2cc(Br)c(O)cc12,-37%,0%[11.4 µM],?,-14%
COC(=O)Cn1cc(/C=C(/C#N)C(=O)N2CCOCC2)c2ccccc21,-11%,4%,5%,0%
CCN(CC)c1ccc(C=C(c2nnnn2-c2ccc(C)cc2)c2nnnn2-c2ccc(C)cc2)cc1,-29%,6%,-7%,1%
O=C(CCCC(=O)OCC(=O)c1ccc(Cl)cc1Cl)Nc1cc(C(F)(F)F)ccc1Cl,-21%,89µM*,-3%,/
Cc1ccc2nc(N(Cc3cccnc3)C(=O)CCOc3ccccc3)sc2c1,/,?,-2%,/
N#Cc1c(NC(=O)/C=C/C(=O)O)sc2c1CCN(Cc1ccccc1)C2,2%,25µM*,-1%,-12%
CN(Cc1ccco1)C(=O)Cn1cc(S(=O)(=O)N2CCCC2)c(S(=O)(=O)N2CCCC2)c1,3%,35µM*,2%,0%
